The list is not random: actives were taken first. Their share in the collection is about 11%.
PNC inhibitor = inhibitors of perinucleolar compartment assembly | PC3M PTB-GFP, PNC prevalence imaging, 16 h; hits give low values | activity change (PNC), negative = inhibition, % at 10 µM | 140,000 compounds, 3.1% hits | AID 2417;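 active = readout at or below -70, meaning at least 70% loss of cells showing the perinucleolar compartment, a nuclear body marking cancer cells; inconclusive = readout between -30 and a set limit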
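Compounds are pinned in duplicate onto adhered PC3M cells stably expressing GFP-tagged PTB and incubated 16 h at 37 C. Cells are then fixed, nuclei stained with Hoechst, and PNC-positive cells counted.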
HPGD inh = blocks human HPGD enzyme activity | P15428 | purified HPGD, NADH fluorescence kinetic, PGE2 substrate | Potency, µM, most hits filed as inhibitors | 150,000 compounds, 4.3% hits | AID 894
Target sequence (P15428 whole entry, looked up): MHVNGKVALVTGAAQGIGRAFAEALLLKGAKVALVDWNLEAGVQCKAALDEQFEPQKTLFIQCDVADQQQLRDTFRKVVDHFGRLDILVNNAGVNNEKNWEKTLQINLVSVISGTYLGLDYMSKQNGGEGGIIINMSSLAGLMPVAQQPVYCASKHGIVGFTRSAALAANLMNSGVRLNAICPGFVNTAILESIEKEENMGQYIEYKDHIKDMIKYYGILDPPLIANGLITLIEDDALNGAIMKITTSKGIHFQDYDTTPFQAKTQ
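20 nM HPGD preincubated 15 min at room temperature with compound in 50 mM Tris-HCl pH 8, 0.01% Tween 20. Started with 1 mM NAD+ and 30 uM prostaglandin E2; NADH fluorescence (360/450 nm) read 5 times over 30-s intervals, last minus first.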
ALDH1A1 block = ALDH1A1 (human) enzyme inhibition; Potency, µM (highest dose often 75.3 µM), actives largely listed as inhibitors; 220,000 compounds, 7.3% hits; Purified ALDH1A1, NADH fluorescence, propionaldehyde substrate; P00352; AID 1030
Each line names hits and unclear results; the compound was inactive in the other large screens; ! = not confirmed by another sample. Unless noted, calls follow the shape of the dose curve; as a rule, active = well fitted inhibition curve with a large enough effect (not every such curve was filed as active); inconclusive = small, poorly fitted or top-dose-only effect, or another doubt; inactive = no such curve, though single readings can be large or run the other way.

CCOC(=O)c1c(C)n(Cc2ccccc2)c2ccc(OCC(O)Cn3nc(C)cc3C)cc12 (centres undefined)	PNC inhibitor -80.4, ALDH1A1 block inconclusive
CC(=NCc1cccnc1)c1c(O)n(-c2ccccc2)c(=O)[nH]c1=O	none
C[C@@]12CC(c3ccoc3)OC(=O)C1CC[C@@]1(C)C2C2C=C[C@@]1(O)C(=O)O2 (some centres undefined)	none (no result: PNC inhibitor)
C=CCn1c(O)c(C(C)=Nc2ccc(N(C)C)cc2)c(=O)[nH]c1=O	PNC inhibitor -91
O=C1NC(=O)N(c2ccccc2)C(=O)/C1=C/c1ccc(Sc2ccccc2)o1	none
CC(=NCc1cccnc1)c1c(O)n(Cc2ccccc2)c(=O)[nH]c1=O	HPGD inh 28µM, ALDH1A1 block inconclusive
CN(C)CCC(C#N)(c1ccccc1)c1ccccc1	none (no result: PNC inhibitor)
Cc1cc(C)cc(-n2c(C)cc(/C=C3\C(=O)NC(=O)N(C)C3=O)c2C)c1	none
Cc1cc(C)c(Cn2c(C(=O)O)c(C=O)c3ccccc32)c(C)c1	ALDH1A1 block 14.1µM (no result: PNC inhibitor, HPGD inh)
CN1CCN(Cc2ccc(N)cc2)CC1	none (no result: PNC inhibitor, HPGD inh)
C=C[C@H]1CN2CC[C@H]1C[C@H]2c1[nH]c2ccccc2c1CCO	none (no result: PNC inhibitor)
C[Se]C[C@H](N)C(=O)O	ALDH1A1 block inconclusive (no result: PNC inhibitor)
CS(=O)(=O)N1CCC2(CCCN(Cc3ccncc3)C2)CC1	none (no result: PNC inhibitor)
COC(=O)C1=Nc2ccccc2/C1=C\c1c(O)n(-c2ccc(OC)cc2)c(=O)[nH]c1=O	ALDH1A1 block 22µM
CCCCCCCCC(=O)NCc1ccc(O)c(OC)c1	none (no result: PNC inhibitor)
CC(C)(COCC1CO1)COCC1CO1 (centres undefined)	none (no result: PNC inhibitor)
NC(=S)Nc1ccccc1	none (no result: PNC inhibitor)
CN1CCN(Cc2cc(C(C)(C)C)c(O)c(C(C)(C)C)c2)CC1	ALDH1A1 block 22.4µM
Cc1cc(=O)oc2c1c(C)nn2-c1nn[nH]n1	ALDH1A1 block inconclusive
CC12CCC3C(CCC4=C(O)C(=O)CCC43C)C1CCC2=O (centres undefined)	none (no result: PNC inhibitor)
CCCN1CCCC(c2cccc(O)c2)C1 (centres undefined)	none (no result: PNC inhibitor)
CCCCC/C=C\C/C=C\C/C=C\C/C=C\CCCC(=O)NCc1ccc(O)c(OC)c1	HPGD inh 32µM, ALDH1A1 block 25µM (no result: PNC inhibitor)
CCN(CC)C(=O)c1ccc(NC(=O)c2cccc(F)c2)cc1	HPGD inh 14µM
N[C@H](CCCCCP(=O)(O)O)C(=O)O	none (no result: PNC inhibitor)
CC(N)C(O)c1ccc(O)c(O)c1 (centres undefined)	none (no result: PNC inhibitor)
CCCCCC1CC(CC(=O)NC(=S)Nc2ccc([N+](=O)[O-])cc2)C(=O)O1 (centres undefined)	PNC inhibitor inconclusive, ALDH1A1 block 10µM
COc1cc(-c2ccc(N)c(OC)c2)ccc1N	ALDH1A1 block inconclusive (no result: PNC inhibitor)
CC[C@]1(C2=NCCN2)Cc2ccccc2O1	none (no result: PNC inhibitor)
CC1(C)CCC(C)(C)c2c1ccc(O)c2Cc1c(O)ccc2c1C(C)(C)CCC2(C)C	none (no result: PNC inhibitor)
COC(=O)C1=Nc2ccccc2/C1=C\c1c(O)n(-c2ccc(Br)cc2)c(=O)[nH]c1=O	PNC inhibitor -124, HPGD inh 18µM
CCN1C[C@@]2(COC)[C@H]3[C@@H](OC)[C@H]4C1[C@@]3([C@H](OC)C[C@@H]2O)[C@H]1C[C@@]2(O)[C@@H](OC(=O)c3ccccc3)[C@@H]1[C@@]4(OC(C)=O)[C@H](O)[C@@H]2OC	none (no result: PNC inhibitor)
O=C1NC(=O)[C@]2(Cc3ccccc3N3CCN(c4ccccc4)CC32)C(=O)N1Cc1ccccc1 (some centres undefined)	ALDH1A1 block 22.4µM
CC[n+]1c(/C=C/N(C)c2ccccc2)sc2ccc(Cl)cc21	ALDH1A1 block 15.8µM
O=C1NC(=O)C2(Cc3ccccc3N3CCCC32)C(=O)N1c1ccc(Cl)cc1 (centres undefined)	HPGD inh inconclusive, ALDH1A1 block inconclusive
Cc1ccnc(-n2c(C)cc(C=C3C(=O)N(C)C(=S)N(C)C3=O)c2C)c1	PNC inhibitor inconclusive, HPGD inh 32µM, ALDH1A1 block inconclusive
C=Cc1ccc(Cn2c(C(=O)O)c(C=O)c3ccccc32)cc1	none (no result: PNC inhibitor, HPGD inh)
CCCn1c(C(=O)c2ccc(OC)cc2)nc2ccccc21	none (no result: PNC inhibitor, HPGD inh)
COc1ccc(CC2NC[C@H](O)[C@H]2OC(C)=O)cc1 (some centres undefined)	none (no result: PNC inhibitor)
CC(C)(C)NC[C@H](O)COc1cccc2[nH]c(C#N)cc12	none (no result: PNC inhibitor, HPGD inh)
Cc1cccc(N2C(=O)NC(=O)/C(=C\c3cnc(-c4ccccc4)nc3)C2=O)c1	HPGD inh 25µM, ALDH1A1 block 11µM
C/C=C\c1ccc(OC)cc1	none (no result: PNC inhibitor)
O=C(Oc1ccccc1)N1CCC[C@@]2(CCN(Cc3cc(C(F)(F)F)cc(C(F)(F)F)c3)C2)C1	none (no result: PNC inhibitor)
Cc1cc(/C=C2\C(=O)NC(=O)N(Cc3ccccc3)C2=O)c(C)n1C1CC1	none (no result: PNC inhibitor, HPGD inh)
CCOC(=O)C1=C(NC(=S)NC(=O)c2ccccc2)c2ccccc2CC12CCCC2	ALDH1A1 block 22µM
O=C(O)C(Cl)(Cl)Br	none (no result: PNC inhibitor)
C[C@H]1CC[C@@H]2[C@@H](C)[C@H]3[C@H](C[C@H]4[C@@H]5CC=C6CC(O[C@@H]7O[C@H](CO)[C@H](O)[C@H](O[C@@H]8O[C@H](CO)[C@@H](O)[C@H](O)[C@H]8O)[C@H]7O[C@H]7O[C@@H](C)[C@H](O)[C@@H](O)[C@H]7O)CC[C@]6(C)[C@H]5CC[C@]34C)N2C1 (some centres undefined)	ALDH1A1 block 22µM (no result: PNC inhibitor)
CN(C)c1ccc(/C=C2/C(=O)NC(=O)N(Cc3ccco3)C2=O)cc1	HPGD inh 10µM, ALDH1A1 block 1µM
CC(C)c1c(CN(C)[C@@H](C)Cc2ccccc2)n(C)n(-c2ccccc2)c1=O	none (no result: PNC inhibitor)
C=CCn1c(O)c(C(C)=Nc2ccc(N(CC)CC)cc2)c(=O)[nH]c1=O	ALDH1A1 block inconclusive
C=C(C=O)CC1CC(O)[C@]2(C)OC3CC4OC5C[C@]6(C)O[C@]7(C)CCC8OC9C[C@]%10(C)OC%11C(C)=CC(=O)OC%11CC%10OC9C[C@@H](C)C8OC7CC6O[C@]5(C)CC5OC5C4OC3CC2O1 (some centres undefined)	ALDH1A1 block 4.47µM (no result: PNC inhibitor, HPGD inh)
CCCCn1c(O)c(C(CC)=NC(C)c2ccccc2)c(=O)[nH]c1=O (centres undefined)	none
Cn1c(=O)c(Oc2ccc(F)cc2)c(O)c2ccccc21	HPGD inh inconclusive, ALDH1A1 block inconclusive
COC(=O)C12CC3=CC(CC3=O)Cc3ccccc3[C@@H]1CNC2=O (some centres undefined)	none (no result: PNC inhibitor)

Source: PubChem (National Center for Advancing Translational Sciences (NCATS))
